Screening results from PubChem.
Shown are actives, neighbours in structure and some others; about 3.9% of the full set was active somewhere.
p53null 32C tox = selectivity test: cytotoxicity in p53 null cells, permissive temperature; H1299-neo p53 null cells, ATP luminescence, 24 h, 32C; Potency, µM (series often up to 46.1 µM), usual class: cytotoxic; hit rate 0.62% among 55,000; AID 903; also: nearly all actives have a fitted effect of over 55% in size
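AC50 values derive from Hill modelling of qHTS concentration-response data (up to 46 uM) in H1299-neo cells. Cells were treated 24 h at 32C following overnight attachment at 37C; viability was read as cellular ATP.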
HTT-AS promoter = activators of huntingtin-antisense promoter activity. HEK293 HTT-AS promoter firefly luciferase reporter, 24 h; response scale: percent change from vehicle, -100% = no light. Potency, µM (top dose mostly 57.5 µM), hits mostly activators. hit rate 0.24% among 48,000. AID 1508624; also: nearly all actives have a fitted effect of over 55% in size
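Firefly luciferase signal from promoter-reporter HEK293 cells was scaled between vehicle (0%) and zero RLU (-100%). Compounds were tested at final concentrations of up to 57.5 uM over 24 h at 37 degrees C. PTC124 at 50 uM final served as control inhibitor.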
HTT prom inh = inhibitors of huntingtin promoter activity; Potency, µM (series often up to 57.5 µM), most hits filed as inhibitors; hit rate 0.93% among 48,000; AID 1508623; HEK293 HTT promoter firefly luciferase reporter, 24 h; also: nearly all actives have a fitted effect of over 50% in size
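HEK293 cells carrying firefly luciferase reporters were seeded at 2,500 per well in Opti-MEM and cultured for 24 h. They were then treated with compounds at up to 57.5 uM final for 24 h at 37 degrees C before Dual-Glo luminescence readout.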
DRV1 agonist = activates human resolvin D1 receptor GPR32 | hit rate 2.5% among 48,000 | CHO-K1 GPR32 beta-arrestin PathHunter luminescence, 90 min; zero percent set by DMSO-only wells | activation, % at 76.9 µM;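 active = activation of at least 60% and not above a set upper limit, about 1 call in 100 departs from these limits; inconclusive = activation of 40% to 60%, or above that upper limit; inactive = activation under 40%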
Target sequence (O75388 whole entry, looked up): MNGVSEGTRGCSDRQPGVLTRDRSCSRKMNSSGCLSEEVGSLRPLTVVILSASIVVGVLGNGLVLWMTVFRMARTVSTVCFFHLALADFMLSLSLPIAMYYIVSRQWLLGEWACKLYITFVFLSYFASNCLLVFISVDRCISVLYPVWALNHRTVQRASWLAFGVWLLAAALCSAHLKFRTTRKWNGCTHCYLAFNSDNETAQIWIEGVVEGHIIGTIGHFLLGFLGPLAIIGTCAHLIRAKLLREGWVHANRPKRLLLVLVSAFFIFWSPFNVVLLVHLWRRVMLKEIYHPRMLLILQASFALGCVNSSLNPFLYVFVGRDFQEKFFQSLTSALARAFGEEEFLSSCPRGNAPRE
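Using DMSO wells as EC0, agonist-induced signal was taken as chemiluminescence from beta-Gal reconstituted upon beta-arrestin recruitment to GPR32 in CHO-K1 cells after 90 min compound treatment.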
p53null 39C tox = kills p53 null cells at the nonpermissive temperature. H1299 p53-null (neo) cells, 39C, ATPlite viability, 24 h. Potency, µM (series often up to 46.1 µM), actives largely listed as cytotoxic. hit rate 0.97% among 55,000. AID 904; also: nearly all actives have a fitted effect of over 50% in size
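Temperature-shift cytotoxicity format: compound titrations on p53-null or A138V-expressing H1299 cells held 24 hr at 39C, cell ATP then measured, AC50 from Hill model.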
Each line names hits and unclear results; the compound was inactive in the other large screens. Unless noted, calls follow the shape of the dose curve; as a rule, active = well fitted curve in the direction sought with a large enough effect; inconclusive = small, poorly fitted or top-dose-only effect, or another doubt; inactive = no such curve, though single readings can be large; an effect the other way counts as inactive or inconclusive.

COc1ccc(CC(=O)NCCc2csc3nc(-c4ccccc4F)nn23)cc1	none
Cc1ccccc1N1CCN(CCc2nnc3n2CCCC3)CC1	none (no result: p53null 32C tox, p53null 39C tox)
COCCOc1ccc2c(c1)ncn2-c1ccc2cccc(N3CCC(N)CC3)c2n1	HTT prom inh inconclusive (no result: p53null 32C tox, DRV1 agonist, p53null 39C tox)
Clc1cccc(-n2ncc3c(N4CCCCC4)ncnc32)c1	p53null 32C tox 3.2µM, HTT prom inh inconclusive, p53null 39C tox 13µM
CC1Cc2cc(S(=O)(=O)NCc3ccccc3Cl)ccc2N1C(=O)C1CCC1 (configuration not stated)	HTT prom inh 28.2µM
O=C(NCCc1csc2nc(-c3ccc(F)cc3)nn12)c1ccco1	none
CCN(CC)c1cc(C)c2cc(NC(=O)c3cccc(OC)c3OC)ccc2n1	DRV1 agonist 95
O=C(NCCc1csc2nc(-c3cccc(F)c3)nn12)c1ccc(Br)o1	DRV1 agonist 97
CC(C)c1cnn2c(NCc3ccccc3)cc(NCCCCCCN)nc12	HTT prom inh inconclusive (no result: p53null 32C tox, DRV1 agonist, p53null 39C tox)
COCCNc1nc(NCc2ccccc2OC)c2cnn(C)c2n1	HTT prom inh inconclusive
CCCCCCCC/C=C/C(=O)O	none (no result: p53null 32C tox, p53null 39C tox)
O=C(NC1CC1)c1ccc(Cn2c(SCc3ccccc3F)nc3cccnc32)cc1	p53null 32C tox inconclusive, HTT prom inh inconclusive, p53null 39C tox 13µM
Cc1ccc(-n2ncc3c(N4CCCCCC4)ncnc32)cc1	p53null 32C tox 3.2µM, HTT-AS promoter inconclusive, DRV1 agonist inconclusive
CC1CCC(C(=O)N(c2cc(C#CC(C)(C)C)sc2C(=O)O)C2CCC(O)CC2)CC1 (configuration not stated)	HTT prom inh inconclusive (no result: p53null 32C tox, DRV1 agonist, p53null 39C tox)
Cc1cccc2sc(N3CCN(C(=O)c4ccco4)CC3)nc12	HTT-AS promoter inconclusive
O=c1[nH]cnc2nc[nH]c12	DRV1 agonist 82 (no result: p53null 32C tox, p53null 39C tox)
Nc1nc(NCCNc2ncc(-n3ccnc3)c(-c3ccc(Cl)cc3Cl)n2)ccc1[N+](=O)[O-]	HTT prom inh inconclusive (no result: p53null 32C tox, DRV1 agonist, p53null 39C tox)
Fc1ccccc1N1CCN(c2ncnc3c2nc2n3CCCCC2)CC1	HTT prom inh inconclusive
CC1=C(C(=O)Nc2cc3cn[nH]c3cc2F)C(c2ccc(C(F)(F)F)cc2)CC(=O)N1 (configuration not stated)	none (no result: p53null 32C tox, DRV1 agonist, p53null 39C tox)
CC1CCN(S(=O)(=O)c2ccc3nc(Nc4ccc(C#N)cc4)ccc3c2)CC1	HTT prom inh inconclusive
O=C(Nc1cccc(Br)c1)c1cccc(S(=O)(=O)N2CCCCCC2)c1	HTT prom inh inconclusive (no result: p53null 32C tox, DRV1 agonist, p53null 39C tox)
Cc1ccc(Cn2c(SCc3ccc(C(=O)N4CCCCC4)cc3)nc3ccncc32)cc1	HTT prom inh 13µM
CC1CCN(S(=O)(=O)c2ccc3nc(Nc4cccc(C(F)(F)F)c4)ccc3c2)CC1	HTT prom inh inconclusive, p53null 39C tox 11µM
COc1cc(N2CCC(N3CCN(C)CC3)CC2)ccc1Nc1ncc(Cl)c(Nc2ccccc2S(=O)(=O)C(C)C)n1	HTT prom inh inconclusive (no result: p53null 32C tox, DRV1 agonist, p53null 39C tox)
Cc1ccc(-n2nc3c(=O)n(C(C)C(=O)NCc4ccccc4C)nc(C)c3c2C)cc1 (configuration not stated)	HTT prom inh inconclusive
COC(=O)c1ccc(NC(=O)CC2Nc3cc(C)c(C)cc3NC2=O)cc1 (configuration not stated)	HTT prom inh 25µM
O=C(Nc1cc(-c2ccccc2)sc1C(=O)O)c1cccc(F)c1	DRV1 agonist 110
COc1ccc2[nH]cc(CCNC(=O)Nc3cc(C)cc(C)c3)c2c1	p53null 39C tox 20µM
O=C(Nc1nc2n(n1)C(c1ccccc1)C=C(c1ccc(Cl)cc1)N2)c1ccco1 (configuration not stated)	HTT prom inh inconclusive
OC1(c2ccc(Cl)cc2)CCNCC1	none (no result: p53null 32C tox, p53null 39C tox)
Cc1cccc(-n2c(-c3ccco3)nc3c(cnn3-c3ccc(F)cc3)c2=O)c1	HTT prom inh 18µM
COc1ccc(OC)c(CCNC(=O)CS(=O)(=O)Cc2nc(-c3cccc(Cl)c3)oc2C)c1	DRV1 agonist 88
Cc1cc2ccccc2n1CCNC(=O)c1cccc(Br)c1	none
CCN(CC)CCn1c(=N)n(CCOc2ccccc2Cl)c2ccccc21	HTT prom inh inconclusive, p53null 39C tox 3.2µM
Cc1c(-c2nc(-c3ccccc3F)no2)nnn1-c1cc(F)ccc1F	p53null 32C tox inconclusive, HTT-AS promoter inconclusive, p53null 39C tox 3.2µM
CC(=O)Nc1cccc(NC(=O)CN2C(=O)CCSc3ccccc32)c1	none
COc1ccc2[nH]cc(CCNC(=O)Nc3ccccc3)c2c1	DRV1 agonist 67
CC1=C(C(=O)OC2CCCC2)C(c2cccc(Cl)c2Cl)CC(=O)N1 (configuration not stated)	HTT prom inh inconclusive, DRV1 agonist 83
O=C(Nc1onc2c1CCCC2)c1ccccc1	p53null 32C tox inconclusive, HTT-AS promoter inconclusive, p53null 39C tox inconclusive
COc1ccc2c(CNC3CCC(C)CC3)c(C(=O)O)n(Cc3ccc(F)cc3)c2c1 (configuration not stated)	DRV1 agonist 91.1, p53null 39C tox inconclusive
O=C(NCc1cccs1)c1ccc(CSc2nc3cccnc3n2Cc2ccccc2)cc1	HTT prom inh inconclusive
Cc1cccc(N2CCN(S(=O)(=O)c3ccc4c(c3)C(C(C)C)C(=O)N4)CC2)c1C (configuration not stated)	p53null 32C tox inconclusive, HTT prom inh 12.6µM, DRV1 agonist inconclusive
CCN(CC)c1cc(C)c2cc(NC(=O)/C=C/c3cc(OC)c(OC)c(OC)c3)ccc2n1	p53null 32C tox inconclusive, p53null 39C tox 22µM
COc1ccccc1C1NC(=O)c2n[nH]c(-c3cccs3)c21 (configuration not stated)	HTT prom inh inconclusive, DRV1 agonist 104
O=C(NCCc1ccccc1Cl)c1ccc(Cn2c(=O)c3cccn3c3cccnc32)cc1	p53null 32C tox inconclusive, HTT prom inh inconclusive, p53null 39C tox 10µM
CO[C@@H]1C(N(C)C(=O)c2ccccc2)C[C@H]2O[C@]1(C)n1c3ccccc3c3c4c(c5c6ccccc6n2c5c31)C(=O)NC4=O (some centres not stated)	HTT prom inh inconclusive (no result: p53null 32C tox, DRV1 agonist, p53null 39C tox)
Cc1ccc(-c2nc(-c3cccs3)c(-c3cccs3)[nH]2)cc1	HTT prom inh inconclusive
NC(=O)NN=Cc1ccc([N+](=O)[O-])o1	none (no result: p53null 32C tox, DRV1 agonist, p53null 39C tox)
COc1ccc(-n2nc(C(N)=O)c3c2C(=O)N(c2ccc(N4CCCCC4=O)cc2)CC3)cc1	none (no result: p53null 32C tox, DRV1 agonist, p53null 39C tox)
CCOc1ccccc1NC(=O)CSc1nc2ccccc2c2nc(CCn3cncc3C)nn12	DRV1 agonist 97
C[N+]1(C)[C@@H]2C[C@@H](OC(=O)C(O)(c3cccs3)c3cccs3)C[C@H]1[C@@H]1O[C@@H]12	none (no result: p53null 32C tox, DRV1 agonist, p53null 39C tox)
Cc1ccc(CSc2nc3cccnc3n2Cc2ccc(C(=O)NC3CCCCC3)cc2)cc1	p53null 32C tox 13µM, p53null 39C tox 11µM
